# According to PubChem BioAssay (NCATS):
# Results filed as inconclusive are left out. Values without a mark were called inactive. Active and inactive are the calls of the source. Calls come from the whole dose curve; as a rule, active = well fitted inhibition curve with a large enough effect; inconclusive = small, poorly fitted or top-dose-only effect; inactive = no such curve, though single readings can be large or run the other way.
# Experiment: S16 Schwann cell PMP22 intronic element firefly luciferase assay (AID 624032); note: nearly all actives have a fitted effect of over 30% in size
# Conditions: S16 rat Schwann cells, PMP22 element FLuc, 24 h; series mostly up to 57.5 µM; activity change, negative = inhibition: at the top concentration
# Source text: Charcot-Marie-Tooth-Association [CMTA]
# National Center for Advancing Translational Sciences [NCATS]
# Charcot-Marie-Tooth (CMT) disease was first characterized by Jean-Martin Charcot and Pierre Marie in France and, independently, by Howard Henry Tooth in England in 1886. CMT is one of the most common inherited neurological diseases, affecting approximately 1 in 2,500 Americans. […] The most prevalent type of CMT is known as CMT1A and caused by a duplication of the PMP22 gene which leads to over-expression of this protein. PMP22 is a glycosylated intrinsic membrane protein accounting for 2-5% of the myelin protein content, and its over-expression results in demyelination and subsequently axonal loss.
# A pair of cellular transcription-based assays was developed in the S16 rat Schwann cell lines (Hai, M., et al., 2002) stably transfected with orthogonal reporters - firefly luciferase (Fluc) and beta-lactamase (beta-Lac) - whose expression is driven by an intronic regulatory element of the PMP22 gene (Jones, E.A., et al., 2011) to recapitulate endogenous expression of PMP22. The current assay employs Fluc to report on PMP22 expression. A comprehensive library of approved drugs, the NCGC Pharmaceutical Collection (Huang, R., et al., 2011), was screened in the cross-validating platform of the orthogonal reporter assays to identify drug modulators inhibitory towards PMP22 expression.
# A set of counter-screens was devised to address non-specific activity of the library. An ATP-dependent CellTiter-Glo assay (developed by Promega Corp) was utilized to control cell viability. In addition, biochemical Fluc enzyme assay was performed to assess direct inhibition of the Fluc enzymatic activity.
# Hai, M., Muja, N., DeVries, G.H., Quarles, R.H. and Patel, P.I. Comparative analysis of Schwann cell lines as model systems for myelin gene transcription studies. J Neurosci Res, 2002. 69(4): pp 497-508
# Huang, R., Southall, N., Wang, Y., Yasgar A., Shinn P., Jadhav, A. , Nguyen, D.-T. and Austin, C.P., The NCGC pharmaceutical collection: a comprehensive resource of clinically approved drugs enabling repurposing and chemical genomics. Sci Transl Med, 2011. 3(80): p. 80ps16.
# S16 Schwann cell PMP22 intronic element firefly luciferase assay
# The FLuc-expressing S16 cells were seeded in white solid 1536-well plates at between 500-750 cells/4uL in DMEM medium containing 10% FBS, w/o phenol red. After overnight incubation at 37 degree Celsius/5% C02, 23 nL of compounds or DMSO were delivered to each well using a pin tool, followed by 24h-incubation at 37 degree Celsius/5% C02. Then 4 uL ONE-Glo luminescent substrate mix (Promega) was added to each well. Luminescence was measured on a ViewLux plate reader (Perkin Elmer). The % activity was determined by normalizing to the average readings of PTC124 (a positive control) - treated cells relative to DMSO-treated cells (0% Activity). The concentration-effect curves were then classified based on curve quality (r2), response magnitude and degree of measured activity.
# Potency is the fitted concentration of half-maximal effect.
SMILES,"activity change, negative = inhibition",Potency
O=C1CCC(N2C(=O)c3ccccc3C2=O)C(=O)N1 (centres undefined),3.19%,
NC(=O)c1cnccn1,23.1%,
CCCCNc1cc(C(=O)O)cc(S(N)(=O)=O)c1Oc1ccccc1,-2.41% [at 25.7 µM],
Oc1ccc(C2CNCCc3c2cc(O)c(O)c3Cl)cc1 (centres undefined),-26.8%,
N#Cc1ccc(C(c2ccc(C#N)cc2)n2cncn2)cc1,6.94% [at 25.7 µM],
Nc1ccc(S(=O)(=O)Nc2ccnn2-c2ccccc2)cc1,0.199% [at 25.7 µM],
O=NN(CCCl)C(=O)NCCCl,-6.18%,
NC[C@H](O)c1ccc(O)c(O)c1,,9.07 µM (active)
NCCCC(N)(C(=O)O)C(F)F (centres undefined),-0.616%,
N=c1nc(N2CCCCC2)cc(N)n1O,-5.67%,
COc1ccc2nc(S(=O)Cc3ncc(C)c(OC)c3C)[nH]c2c1 (centres undefined),2.63%,
N[C@@H]1CONC1=O,3.15%,
Cc1cn[nH]c1,-17.8%,
NCCc1ccc(O)c(O)c1,,8.09 µM (active)
Nc1nc2c(ncn2COCCO)c(=O)[nH]1,1.85% [at 25.7 µM],
CC(=O)Oc1ccccc1C(=O)O,-9.09%,
CC(C)NCC(O)COc1ccc(COCCOC(C)C)cc1 (centres undefined),40.2%,
O=c1n(CCCN2CCN(c3cccc(Cl)c3)CC2)nc2ccccn12,0.0662% [at 25.7 µM],
CCCC(CCC)C(=O)O,11.8%,
Cc1oncc1C(=O)Nc1ccc(C(F)(F)F)cc1,94.4% [at 25.7 µM],

SMILES,"activity change, negative = inhibition",Potency
NNCCc1ccccc1,60.1% [at 25.7 µM],
Cc1cc2c(C(C)C)c(O)c(O)c(C=O)c2c(O)c1-c1c(C)cc2c(C(C)C)c(O)c(O)c(C=O)c2c1O,-13.8%,
Clc1cccc(Cl)c1NC1=NCCN1,0.194%,
CC(C)C[C@H](NC(=O)[C@@H](O)[C@H](N)Cc1ccccc1)C(=O)O,7.09%,
CCOC(=O)C1=C[C@]2(CC)CCCN3CCc4c(n1c1ccccc41)[C@@H]32,4.97%,
CC(c1cc2ccccc2s1)N(O)C(N)=O (centres undefined),0.408%,
O=c1[nH]cnc2[nH]ncc12,-12.4%,
Clc1ccc(Nc2nnc(Cc3ccncc3)c3ccccc23)cc1,,20.3 µM (active)
CC(C[N+](C)(C)C)OC(N)=O (centres undefined),-2.53%,
Cc1ccccc1C(OCCN(C)C)c1ccccc1 (centres undefined),14.4%,
NS(=O)(=O)c1cc2c(cc1Cl)NC=NS2(=O)=O,-1.72%,
CN1CCN(CCCN2c3ccccc3Sc3ccc(C(F)(F)F)cc32)CC1,-86.1%,
OC(CN1CCC(Cc2ccc(F)cc2)CC1)c1ccc(Cl)cc1 (centres undefined),-25.3%,
Nc1nc2ccc(OC(F)(F)F)cc2s1,79.9%,
Cc1c(C)c2c(c(C)c1O)CCC(C)(COc1ccc(CC3SC(=O)NC3=O)cc1)O2 (centres undefined),,10.2 µM (active)
CCc1ccc(CCOc2ccc(CC3SC(=O)NC3=O)cc2)nc1 (centres undefined),65.5%,
NC(N)=NC(=O)c1nc(Cl)c(N)nc1N,-0.505%,
Cc1ccc(N(CC2=NCCN2)c2cccc(O)c2)cc1,-19.4%,
C#Cc1cccc(Nc2ncnc3cc(OCCOC)c(OCCOC)cc23)c1,-17.2%,
